Experimental data as given in the supplement of paper PMC9694430.
Structures can show the parent of a compound that is named as a salt.

Columns and labels:
Assay in all cases: thermal shift delta Tm vs DMSO control; higher = stronger stabilization (binding)
Conditions in all cases: 12.5 µM; protein concentration 2 µM
LOC_OS01G01410-cb001 = tested on: LOC_OS01G01410-cb001
Method in brief: (§1)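 Heating from 25°C to 95°C at 0.05°C/s, fluorescence was recorded for 19.5 μl wells of 2 μM E. coli-expressed, purified rice kinase domain in 100 mM potassium phosphate pH 7.5, 150 mM NaCl, 10% glycerol and 5 × SYPRO Orange with compound in DMSO. Boltzmann fits gave melting temperatures for this differential scanning fluorimetry assay. The shift reported is the mean of three replicates against the DMSO-only protein.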

LOC_OS01G02750-cb003 = tested on: LOC_OS01G02750-cb003
Method in brief: as §1

LOC_OS01G10900-cb004 = tested on: LOC_OS01G10900-cb004
Method in brief: as §1

LOC_OS01G13800-cb001 = tested on: LOC_OS01G13800-cb001
Method in brief: as §1

LOC_OS01G14860-cb001 = tested on: LOC_OS01G14860-cb001
Method in brief: as §1

LOC_OS01G21960-cb002 = tested on: LOC_OS01G21960-cb002
Method in brief: as §1

LOC_OS01G39600-cb002 = tested on: LOC_OS01G39600-cb002
Method in brief: as §1

LOC_OS01G48390-cb002 = tested on: LOC_OS01G48390-cb002
Method in brief: as §1

LOC_OS01G51400-cb002 = tested on: LOC_OS01G51400-cb002
Method in brief: as §1

LOC_OS01G52050-cb004 = tested on: T1, LOC_OS01G52050-cb004
T1 sequence (whole entry): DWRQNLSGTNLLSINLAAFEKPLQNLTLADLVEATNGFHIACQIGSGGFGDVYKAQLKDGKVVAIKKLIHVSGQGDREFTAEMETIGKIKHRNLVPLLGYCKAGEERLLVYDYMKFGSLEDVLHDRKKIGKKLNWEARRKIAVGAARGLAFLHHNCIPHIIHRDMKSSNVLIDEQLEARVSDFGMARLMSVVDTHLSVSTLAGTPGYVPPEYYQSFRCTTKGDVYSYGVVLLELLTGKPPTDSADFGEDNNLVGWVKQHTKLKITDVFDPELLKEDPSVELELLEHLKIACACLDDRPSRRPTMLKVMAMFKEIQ
Method in brief: as §1
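Also: purified Escherichia coli-expressed rice kinase domain construct.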

SMILES	thermal shift delta Tm (LOC_OS01G01410-cb001) [°C]	thermal shift delta Tm (LOC_OS01G02750-cb003) [°C]	thermal shift delta Tm (LOC_OS01G10900-cb004) [°C]	thermal shift delta Tm (LOC_OS01G13800-cb001) [°C]	thermal shift delta Tm (LOC_OS01G14860-cb001) [°C]	thermal shift delta Tm (LOC_OS01G21960-cb002) [°C]	thermal shift delta Tm (LOC_OS01G39600-cb002) [°C]	thermal shift delta Tm (LOC_OS01G48390-cb002) [°C]	thermal shift delta Tm (LOC_OS01G51400-cb002) [°C]	thermal shift delta Tm (LOC_OS01G52050-cb004) [°C]
O=C(Nc1cccnc1)c1cc(-c2ccnc(F)c2)ccc1OCc1ccccc1	2.5	0.28	-0.53	0.66	-0.01	0.38	-0.21	0.88	0.01	-0.04
C[S+]([O-])c1ccc(-c2nc(-c3ccc(F)cc3)c(-c3ccncc3)[nH]2)cc1 (stereo not given)	1.61	-0.29	0.57	0.79	2.49	1.22	0.18	0.4	-0.08	0.5
COc1ccc(/C=C/C(=O)C2(C(=O)/C=C/c3ccc(OC)c(OC)c3)CCCCC2)cc1OC	0.52	0.5	1.18	0.16	0.18	0.55	0.02	0.51	0.07	0.63
C=CC(=O)Nc1cccc(Nc2nc(Nc3ccc(N4CCN(C(C)=O)CC4)cc3OC)ncc2C(F)(F)F)c1 [Rociletinib (CO-1686, AVL-301)]	1.11	-0.18	-0.01	-0.38	0.68	0.5	-0.84	1.8	0.49	0.58
Cc1c[nH]c(/C=C2\C(=O)Nc3ccccc32)c1CCC(=O)O	1.48	0.9	0.02	0	1.61	0.56	4.55	1.99	0.25	1.77
O=C(c1ccc(Nc2nccc(-c3cc4ccccc4s3)n2)cc1)N1CCC(N2CCCC2)CC1 [IKK-16 (IKK Inhibitor VII)]	2.52	2.69	4.53	-0.34	5.72	2.79	8.28	1.72	-0.14	4.5
CN1CC[C@H](c2c(O)cc(O)c3c(=O)cc(-c4ccccc4Cl)oc23)[C@H](O)C1 [Flavopiridol HCl]	0.19	0.76	0.17	0.42	4.95	1.89	1.02	0.58	0.54	1.03
COc1cc2ncnc(Nc3ccc(Oc4ccccc4)cc3C)c2cc1OC	0.68	0.9	0.3	-0.47	0.22	0.26	0.05	0.79	0.08	2.07
O=C(NCCCNc1nc(Nc2cccc(NC(=O)N3CCCC3)c2)ncc1I)c1cccs1	4.61	2.64	1.85	-0.09	5.77	3.44	8.52	2.91	1.38	10.7
C=CC(=O)Nc1cc(Nc2nccc(-c3cn(C)c4ccccc34)n2)c(OC)cc1N(C)CCN(C)C [Osimertinib (AZD9291)]	0.41	0.94	0.45	-0.53	0.01	0.34	0.02	-0.33	0.43	0.11
C=CC(=O)Nc1ccc(CN2C(=O)N(c3cc(OC)cc(OC)c3)Cc3cnc(Nc4ccc(N5CCN(C)CC5)cc4)nc32)cc1	1.43	1.19	4.79	0.56	0.97	1.74	-0.73	4.57	0.02	0.08
Cn1nccc1Nc1nccc(-c2ccn([C@H](CO)c3ccc(Cl)c(F)c3)c(=O)c2)n1	0.99	1.21	0.24	-0.2	5	0.94	0.18	0.6	0.59	0.85
CCN(CC)CCNC(=O)c1c(C)[nH]c(/C=C2\C(=O)Nc3ccc(F)cc32)c1C [Sunitinib Malate]	4.49	1.04	0.54	-0.1	1.29	2.13	2.58	2.08	0	7.04
COc1cc(CCc2cc(NC(=O)c3ccc(N4CC(C)NC(C)C4)cc3)n[nH]2)cc(OC)c1 (stereo not given)	1.93	0.89	7.96	-0.99	0.38	0.1	0.43	6.33	0.35	0
O=C(NC(NC(=S)Nc1ccc(F)c([N+](=O)[O-])c1)C(Cl)(Cl)Cl)C(c1ccccc1)c1ccccc1 (stereo not given)	3.6	9.2	2.57	2.31	3.26	3.31	28.9	3.82	1.04	3.03
C=CC(=O)Nc1cc(Nc2nccc(-c3c[nH]c4ccccc34)n2)c(OC)cc1N(C)CCN(C)C	0.92	0.98	0.33	0.08	0.37	0.6	0.12	0.83	0.34	0.96
CS(=O)(=O)c1ccc(-c2cnc(N)c(C(=O)Nc3ccccc3)n2)cc1	1.64	0.51	0.6	0	5.11	1.15	1.65	0.08	0.3	0.77
Cn1cnc2c(F)c(Nc3ccc(Br)cc3Cl)c(C(=O)NOCCO)cc21 [Selumetinib (AZD6244)]	0.81	-0.16	0.43	0.45	0.22	0.07	0.25	1.04	0.36	0.08

SMILES	thermal shift delta Tm (LOC_OS01G01410-cb001) [°C]	thermal shift delta Tm (LOC_OS01G02750-cb003) [°C]	thermal shift delta Tm (LOC_OS01G10900-cb004) [°C]	thermal shift delta Tm (LOC_OS01G13800-cb001) [°C]	thermal shift delta Tm (LOC_OS01G14860-cb001) [°C]	thermal shift delta Tm (LOC_OS01G21960-cb002) [°C]	thermal shift delta Tm (LOC_OS01G39600-cb002) [°C]	thermal shift delta Tm (LOC_OS01G48390-cb002) [°C]	thermal shift delta Tm (LOC_OS01G51400-cb002) [°C]	thermal shift delta Tm (LOC_OS01G52050-cb004) [°C]
Cc1c[nH]c2nc(Nc3ccc(N4CCN(C)CC4)c(F)c3)nc(-c3cccc(CC#N)c3)c12	6.3	6.99	3.64	0.12	5.41	4.45	9.35	5.5	1.14	13.5
O=c1nc(N2CCOCC2)oc2c(-c3cccc4c3sc3ccccc34)cccc12	0.12	-0.86	3.3	-0.44	0.6	0.45	-0.5	0.27	-0.4	1.17
CC(=O)c1c(C)c2cnc(Nc3ccc(N4CCNCC4)cn3)nc2n(C2CCCC2)c1=O	0.65	0.74	0.47	-0.38	2.26	0.28	0.65	0.1	0	0.98
COc1ccc(COc2ccc(Cc3cnc(N)nc3N)cc2OC)cc1	-0.12	1.12	2.07	0.44	0.12	0.25	0.89	-0.01	0.2	0.04
O=C1NC(=O)/C(=C/c2ccc3nccc(-c4ccncc4)c3c2)S1	1.21	0.63	0.95	0.37	0.98	0.96	1.76	0.2	0.08	0.79
CC(C)CCN1c2nc(Nc3cc(F)c(O)c(F)c3)ncc2N(C)C(=O)C1C (stereo not given)	2.96	1.52	2.63	0.08	3.74	1.92	3.67	1.58	0.67	5.38
C=CC(=O)Nc1cccc(C)c1Nc1ncc2cc(-c3c(Cl)c(OC)cc(OC)c3Cl)ccc2n1	0.73	1.61	1.22	0.52	0.39	0.77	0.15	0.36	0.29	0.2
Cc1cc(F)c(Nc2ncnc3cc(OCc4ccccc4)ccc23)cc1O	0.8	2.62	0.6	0.61	0.45	1.56	1.09	1.2	0.81	0.77
CC#CC(=O)N1CC[C@@H](n2c(=O)n(-c3ccc(Oc4ccccc4)cc3)c3c(N)ncnc32)C1 [ONO-4059 (GS-4059) hydrochloride]	0.39	0.39	0.14	-0.37	0.23	0.04	0.11	-0.2	-0.08	-0.56
CCCCNc1ncc2c(-c3ccc(CN4CCN(C)CC4)cc3)cn([C@H]3CC[C@H](O)CC3)c2n1	5.57	6.91	0.53	-0.91	2.44	2.55	7.19	3.3	0.81	9.81
COc1cc(N2CCN(C)CC2)ccc1Nc1ncc2c(n1)N(C)c1ccccc1C(=O)N2	0.72	1.11	1.07	-0.23	0.43	0.53	0.75	0.41	0.22	-0.22
CNC(=O)c1ccccc1Nc1cc(Nc2ccc(N3CCOCC3)cc2OC)ncc1C(F)(F)F	0.48	1.23	0.53	1.17	1.05	1.09	0.34	0.58	0.74	5.73
CNC(=O)c1ccc(Nc2ncc(C(F)(F)F)c(NCc3nccnc3N(C)S(C)(=O)=O)n2)cc1	1.64	3.47	1.96	-0.3	7.22	2.6	5.05	3.16	0.96	6.78
C=CC(=O)N[C@H]1CCOC[C@H]1Nc1ncc2cc(-c3c(Cl)c(OC)cc(OC)c3Cl)ccc2n1	0.19	-0.27	2.28	-0.14	0.4	0.24	-0.48	0.49	-0.01	1.84
Cc1cc(CN2CCN(c3c(Br)cnc4nc(-c5ccc(N6CCN(C)CC6)cc5)[nH]c34)CC2)no1	4.15	1.45	1.57	0.82	0.83	2.01	4.92	3.13	0.84	0.67
Cc1cc(CS(=O)(=O)c2ccccc2)cc(OCc2ccc(CN3CCC[C@@H]3CO)cc2)c1	0.31	1.37	0.19	-0.27	-0.13	0.3	-13.5	0.65	0.36	-0.24
COc1cc2c(Oc3ccc(NC(=O)C4(C(=O)Nc5ccc(F)cc5)CC4)cc3F)ccnc2cc1OCCCN1CCOCC1	2.26	3.47	1.69	-0.35	1.69	0.4	0.45	6.85	0.19	4.66
C#Cc1cccc(Nc2ncnc3cc(OCCOC)c(OCCO)cc23)c1	1.63	0.85	1.08	0.74	0.28	0.99	2.63	2.12	0.19	1.63
